The values that follow come from PubChem BioAssay (NCI).

Structures are written as SMILES. This is part of a sample that, as a whole, favours compounds with a hit. Of some 83,000 tested, about 20% had one in any assay.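 Growth was measured after 48 h exposure to one concentration of compound in 96-well plates. Values under 10 count as active.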 Unmarked numbers belong to inactive results. Activity calls are given as the source filed them.

This experiment relates to SW-620 colon. The experiment can be described thus: NCI-60 one-dose screen, 48 h (100 = growth as untreated, 0 = no growth, -100 = all killed). The note with it: 10 µM unless noted.
Take `CCOC(=O)c1ccc(N2NC(=O)/C(=C/c3ccc([N+](=O)[O-])o3)C2=O)cc1`: the growth is 106%.

Consider `COc1ccc(-c2cc(-c3ccc(Nc4nc(Nc5ccc(Cl)cc5)nc(Nc5ccc(Cl)cc5)n4)cc3)nc(N)c2C#N)cc1`, for which the growth was -3.93% (active).

Turning to `O=C1/C(=C/c2ccc(F)cc2)C=C(c2ccccc2)N1CCc1ccccc1`, the growth is 70%.

With `O=c1c2c3c(sc2n2c(-c4cn(-c5ccccc5)nc4-c4ccc(Cl)cc4)nnc2n1Cc1ccccc1)CCCC3`, the growth was 110%.

In the case of `COC(=O)c1c2c(c[n+]([O-])c1C)C(=O)C=CC2=O`, the growth is 0.106% (active).

In the case of `Cc1ccc(-n2c(-c3ccccc3)c(-c3ccccc3)c3c(SCC(=O)n4[nH]c(N)cc4=O)ncnc32)cc1`, the growth is 90.3%.

For `COc1cc(CCC[P+](c2ccccc2)(c2ccccc2)c2ccccc2)cc2c1OCO2`, the growth was 37.6%.

As to `COc1cccc(-c2nc3sccn3c2-c2ccnc(NCCNS(=O)(=O)c3cccc(Cl)c3)c2)c1`, the growth was 66.5%.

Regarding `CC1=C([Se]CC(OC(=O)[C@@H](CO)NC(=O)OC(C)(C)C)C(=O)NC(C)(C)C)C(=O)c2ccccc2C1=O` (stereo partly drawn), the growth is -85.9% (active).

As for `Cc1ccc(Cc2cnc(NC(=O)c3ccc4noc(-c5ccccc5)c4c3)s2)cc1`, the growth was 89.1%.

On to `N#CC1=C(/N=C/c2ccccc2)Oc2c(ccc3ccccc23)C1c1ccccc1` (stereo not drawn), for which the growth is 23.9%.

`CC/C=C1/C(=O)C=C[C@@H]1C/C=C\CCCC(=O)O`: the growth is 43.5%.

With `CC(=O)c1nc(Nc2ccc(C)cc2)sc1C`, the growth is 97.4%.
